Test results from ChEMBL document CHEMBL1961873, “Compounds: GSK PKIS; Assays: Nanosyn kinase panel” (2012).

The compounds below were run against Serine/threonine-protein kinase SIK2 (Homo sapiens) (UniProt Q9H0K1). Details: at 1 µM.
Serine/threonine-protein kinase SIK2 (Homo sapiens), sequence (Q9H0K1 whole entry, looked up): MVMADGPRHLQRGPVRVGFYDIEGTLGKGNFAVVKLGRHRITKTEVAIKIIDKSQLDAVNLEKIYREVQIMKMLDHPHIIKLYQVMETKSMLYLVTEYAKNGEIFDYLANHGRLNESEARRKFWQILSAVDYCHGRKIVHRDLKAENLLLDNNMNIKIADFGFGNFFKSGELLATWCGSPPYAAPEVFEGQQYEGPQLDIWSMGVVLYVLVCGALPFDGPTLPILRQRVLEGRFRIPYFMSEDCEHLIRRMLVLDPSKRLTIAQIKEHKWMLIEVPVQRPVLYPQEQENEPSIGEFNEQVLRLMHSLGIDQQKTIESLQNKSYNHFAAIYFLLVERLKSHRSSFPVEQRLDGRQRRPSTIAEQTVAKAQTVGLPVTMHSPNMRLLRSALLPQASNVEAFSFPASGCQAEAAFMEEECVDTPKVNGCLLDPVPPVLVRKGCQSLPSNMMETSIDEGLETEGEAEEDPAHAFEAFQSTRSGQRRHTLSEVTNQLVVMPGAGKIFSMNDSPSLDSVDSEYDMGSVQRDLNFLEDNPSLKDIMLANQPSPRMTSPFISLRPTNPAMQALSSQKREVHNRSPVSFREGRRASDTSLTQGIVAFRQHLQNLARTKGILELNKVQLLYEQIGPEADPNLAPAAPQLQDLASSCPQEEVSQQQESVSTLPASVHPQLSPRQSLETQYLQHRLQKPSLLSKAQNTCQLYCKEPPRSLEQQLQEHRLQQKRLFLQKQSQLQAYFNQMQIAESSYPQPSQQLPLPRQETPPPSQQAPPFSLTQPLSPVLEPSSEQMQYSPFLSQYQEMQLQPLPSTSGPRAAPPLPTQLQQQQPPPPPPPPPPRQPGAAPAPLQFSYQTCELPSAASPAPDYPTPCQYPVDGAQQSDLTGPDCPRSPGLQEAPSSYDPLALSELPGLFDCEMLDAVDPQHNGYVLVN

Structure (SMILES)	inhibition [%]
NC(=O)c1cc(-c2ccncc2)cc(-c2ccccc2)c1N	14.2
COc1cc2ncn(-c3cc(OCc4cccs4)c(C(N)=O)s3)c2cc1OC	24.9
COc1ccc(C2=C(N3CCc4ccccc43)C(=O)NC2=O)cc1	11.3
NS(=O)(=O)c1ccc(N/N=C2\C(=O)Nc3ccc(C(=O)NCCCn4ccnc4)cc32)cc1	12.7
O=C(Nc1n[nH]c2nc(-c3ccc(O)cc3)c(Br)cc12)C1CC1	19.9
Clc1ccc(CNc2nccc(-c3cnn4ncccc34)n2)cc1	0.45
CS(=O)(=O)CCNCc1ccc(-c2ccc3ncnc(Nc4ccc(OCc5ccccc5)c(Br)c4)c3c2)o1	4.18
c1ccc(Oc2ccc(Nc3ncc(-c4ccccc4)o3)cc2)cc1	1.2
Cc1ccc(NC(=O)c2ccoc2)cc1-c1ccc(C(=O)NCC2CC2)cc1	5.33
C/C(Nc1ccc(S(N)(=O)=O)cc1)=C1/C(=O)Nc2ccccc21	-0.55
Fc1ccc(-c2c(-c3ccncc3)nc3n2CCS3)cc1	5.89
O=C(Nc1ccc(Oc2ccc3[nH]c(NC(=O)c4ccccc4)nc3c2)cc1)Nc1cc(C(F)(F)F)ccc1F	6.45
O=C1NC(=O)C(c2cccc(Cl)c2)=C1Nc1ccc(Cl)c(C(=O)O)c1	4.62
NS(=O)(=O)c1ccc(Nc2cc(-c3ccc(O)c(F)c3)n[nH]2)cc1	8.46
COC(=O)Nc1nc2ccc(Sc3ccc(NC(=O)Nc4cc(C(F)(F)F)ccc4F)cc3)cc2[nH]1	0.47
Cc1nnc(-c2ccc(C)c(-c3ccc(C(=O)NCc4ccc(Cl)cc4)cc3)c2)o1	11.4
COc1ccc2ncn(-c3cc(O[C@H](C)c4ccccc4Cl)c(C(N)=O)s3)c2c1	0.17

Structure (SMILES)	inhibition [%]
COc1cc(N2CCN(C(C)C)CC2)ccc1Nc1nc(Nc2ccc(F)cc2C(=O)NC[C@@H](O)CO)c2cc[nH]c2n1	9.21
NS(=O)(=O)c1ccc(N/N=C2\C(=O)Nc3ccc(-c4cnco4)cc32)cc1	7.34
CN1CCN(CCCNc2nc3ccc(Oc4ccc(NC(=O)Nc5cc(C(F)(F)F)ccc5F)cc4)cc3[nH]2)CC1	0.76
Fc1ccc(-c2ncn(C3CCNCC3)c2-c2ccnc(Oc3ccc(Oc4ccccc4)cc3)n2)cc1	10.1
COc1cc(Nc2ncc3c(C)nc(-c4cccc(Oc5ccccc5)c4)n3n2)cc(OC)c1OC	0.43
CCc1ccc(Oc2nccc(-c3c(-c4ccc(F)cc4)ncn3C3CCNCC3)n2)cc1	19.4
Cc1ccc(C(=O)NC(C)C)cc1-c1ccc(C(=O)NCC2CC2)cc1	-9.28
COc1cccc(-n2cnc3c(N/N=C/c4ccncc4)ncnc32)c1	34.1
Fc1ccc(-c2ncn(C3CCNCC3)c2-c2ccnc(Oc3ccc4c(c3)OCO4)n2)cc1	18.5
O=C(NCC1CC1)c1ccc(-c2cccc(C(=O)NC3CC3)c2)cc1	-0.16
C#Cc1cccc(Nc2ncnc3ccc(OCCCCNCCS(C)(=O)=O)cc23)c1	27.5
NCc1ccc(-n2c(-c3nonc3N)nc3cnccc32)cc1	15.8
O=C(Nc1n[nH]c2cc(-c3ccccc3)ccc12)C1CC1	12.8
CCS(=O)(=O)c1ccc(OC)c(Nc2ncc(-c3cccc(-c4ccccc4F)c3)o2)c1	6.03
CNC(=O)c1cncc(/C=C/c2c(C)cccc2C)c1	27.6
CCC(=O)Nc1ccc(C)c(-c2ccc(C(=O)NCC3CC3)cc2)c1	6.63
c1ccc(-c2n[nH]cc2-c2ccnc(-c3ccc(OCCN4CCOCC4)cc3)c2)nc1	-0.03

Each compound was assayed against T1, Serine/threonine-protein kinase TBK1 (Homo sapiens) (UniProt Q9UHD2). Details: at 0.1 µM.
T1 sequence (whole entry): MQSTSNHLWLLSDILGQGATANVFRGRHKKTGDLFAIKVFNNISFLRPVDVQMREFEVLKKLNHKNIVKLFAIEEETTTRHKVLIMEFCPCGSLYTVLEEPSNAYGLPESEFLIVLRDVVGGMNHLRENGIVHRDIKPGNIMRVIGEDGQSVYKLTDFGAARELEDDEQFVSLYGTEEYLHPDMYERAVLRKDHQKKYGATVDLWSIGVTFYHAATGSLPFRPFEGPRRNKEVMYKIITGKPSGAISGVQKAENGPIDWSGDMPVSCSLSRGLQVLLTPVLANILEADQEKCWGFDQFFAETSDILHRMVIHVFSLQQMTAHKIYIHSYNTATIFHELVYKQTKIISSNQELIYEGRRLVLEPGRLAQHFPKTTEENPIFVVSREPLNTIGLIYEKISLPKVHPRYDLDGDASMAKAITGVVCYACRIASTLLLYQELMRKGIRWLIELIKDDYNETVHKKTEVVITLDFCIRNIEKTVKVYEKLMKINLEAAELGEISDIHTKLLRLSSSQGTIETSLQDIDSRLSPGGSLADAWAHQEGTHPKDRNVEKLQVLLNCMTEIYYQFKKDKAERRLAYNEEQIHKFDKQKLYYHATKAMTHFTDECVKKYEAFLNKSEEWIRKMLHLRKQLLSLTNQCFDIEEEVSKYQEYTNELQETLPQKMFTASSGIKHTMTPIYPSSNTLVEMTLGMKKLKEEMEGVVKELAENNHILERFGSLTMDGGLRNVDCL

Structure (SMILES)	inhibition [%]
NC(=O)c1cc(-c2ccncc2)cc(-c2ccccc2)c1N	3.5
COc1cc2ncn(-c3cc(OCc4cccs4)c(C(N)=O)s3)c2cc1OC	3.06
COc1ccc(C2=C(N3CCc4ccccc43)C(=O)NC2=O)cc1	0.88
NS(=O)(=O)c1ccc(N/N=C2\C(=O)Nc3ccc(C(=O)NCCCn4ccnc4)cc32)cc1	3.93
O=C(Nc1n[nH]c2nc(-c3ccc(O)cc3)c(Br)cc12)C1CC1	4.12
Clc1ccc(CNc2nccc(-c3cnn4ncccc34)n2)cc1	0.1
CS(=O)(=O)CCNCc1ccc(-c2ccc3ncnc(Nc4ccc(OCc5ccccc5)c(Br)c4)c3c2)o1	1.02
c1ccc(Oc2ccc(Nc3ncc(-c4ccccc4)o3)cc2)cc1	3.15
Cc1ccc(NC(=O)c2ccoc2)cc1-c1ccc(C(=O)NCC2CC2)cc1	0.28
C/C(Nc1ccc(S(N)(=O)=O)cc1)=C1/C(=O)Nc2ccccc21	0.77
Fc1ccc(-c2c(-c3ccncc3)nc3n2CCS3)cc1	0.11
O=C(Nc1ccc(Oc2ccc3[nH]c(NC(=O)c4ccccc4)nc3c2)cc1)Nc1cc(C(F)(F)F)ccc1F	0.91
O=C1NC(=O)C(c2cccc(Cl)c2)=C1Nc1ccc(Cl)c(C(=O)O)c1	2.24
NS(=O)(=O)c1ccc(Nc2cc(-c3ccc(O)c(F)c3)n[nH]2)cc1	-1
COC(=O)Nc1nc2ccc(Sc3ccc(NC(=O)Nc4cc(C(F)(F)F)ccc4F)cc3)cc2[nH]1	-0.64
Cc1nnc(-c2ccc(C)c(-c3ccc(C(=O)NCc4ccc(Cl)cc4)cc3)c2)o1	1.16
COc1ccc2ncn(-c3cc(O[C@H](C)c4ccccc4Cl)c(C(N)=O)s3)c2c1	2.41

Structure (SMILES)	inhibition [%]
COc1cc(N2CCN(C(C)C)CC2)ccc1Nc1nc(Nc2ccc(F)cc2C(=O)NC[C@@H](O)CO)c2cc[nH]c2n1	1.74
NS(=O)(=O)c1ccc(N/N=C2\C(=O)Nc3ccc(-c4cnco4)cc32)cc1	7.17
CN1CCN(CCCNc2nc3ccc(Oc4ccc(NC(=O)Nc5cc(C(F)(F)F)ccc5F)cc4)cc3[nH]2)CC1	1.88
Fc1ccc(-c2ncn(C3CCNCC3)c2-c2ccnc(Oc3ccc(Oc4ccccc4)cc3)n2)cc1	2.66
COc1cc(Nc2ncc3c(C)nc(-c4cccc(Oc5ccccc5)c4)n3n2)cc(OC)c1OC	4.47
CCc1ccc(Oc2nccc(-c3c(-c4ccc(F)cc4)ncn3C3CCNCC3)n2)cc1	4.53
Cc1ccc(C(=O)NC(C)C)cc1-c1ccc(C(=O)NCC2CC2)cc1	-1.37
COc1cccc(-n2cnc3c(N/N=C/c4ccncc4)ncnc32)c1	0.99
Fc1ccc(-c2ncn(C3CCNCC3)c2-c2ccnc(Oc3ccc4c(c3)OCO4)n2)cc1	2.29
O=C(NCC1CC1)c1ccc(-c2cccc(C(=O)NC3CC3)c2)cc1	2.28
C#Cc1cccc(Nc2ncnc3ccc(OCCCCNCCS(C)(=O)=O)cc23)c1	1.72
NCc1ccc(-n2c(-c3nonc3N)nc3cnccc32)cc1	4.35
O=C(Nc1n[nH]c2cc(-c3ccccc3)ccc12)C1CC1	1.84
CCS(=O)(=O)c1ccc(OC)c(Nc2ncc(-c3cccc(-c4ccccc4F)c3)o2)c1	0.72
CNC(=O)c1cncc(/C=C/c2c(C)cccc2C)c1	0.21
CCC(=O)Nc1ccc(C)c(-c2ccc(C(=O)NCC3CC3)cc2)c1	2.36
c1ccc(-c2n[nH]cc2-c2ccnc(-c3ccc(OCCN4CCOCC4)cc3)c2)nc1	1.5
